Measured values: PubChem BioAssay (EPA / NIEHS)
Active and inactive are the calls of the source. The calls were made as follows: active = hit-call score of the fitted dose curve at least 0.9, where 1 is the maximum; inactive = score below 0.9.

test system: not listed separately; test: ATG_CRE_CIS: Attagene CIS-FACTORIAL HepG2 Assay for human cAMP Responsive Element (CRE) binding protein 3 (AID 2282926); conditions: HepG2 CRE cis-reporter, Attagene multiplexed mRNA; actives raise or lower the signal
Summary of the method: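 Liver-derived HepG2, transfected with a CRE-containing reporter panel, exposed 24 h; transcript levels sized and quantified by capillary electrophoresis of labelled amplicons; signal changes either way referenced to vehicle.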

outcome, inactive:
C=CC(=O)OCCC(F)(F)C(F)(F)C(F)(F)C(F)(F)C(F)(F)C(F)(F)F
OCC1CCC(CO)CC1 (centres undefined)
c1cnc2c(c1)ccc1cccnc12
Cc1ccc(S(=O)(=O)O)cc1
CC1=NN(c2ccccc2)C(=O)C1
FC(F)(F)N1C(F)(F)C(F)(F)OC(F)(F)C1(F)F
OCC(F)(F)C(F)(F)C(F)(F)C(F)(F)C(F)(F)C(F)(F)C(F)(F)C(F)(F)C(F)(F)C(F)(F)C(F)(F)F
O=C(Nc1ccc(Cl)c(Cl)c1)c1cc(Cl)cc(Cl)c1O
Cc1ccc(N=Nc2c(O)ccc3ccccc23)c(C)c1
C=CC(=O)OCCC(F)(F)C(F)(F)C(F)(F)C(F)(F)C(F)(F)C(F)(F)C(F)(F)C(F)(F)F
Cc1ccc2ccc3ccc(C)cc3c2c1
O=C(NCc1ncc(C(F)(F)F)cc1Cl)c1c(Cl)cccc1Cl
Cc1ccccc1C(OCCN(C)C)c1ccccc1 (centres undefined)
Nc1ccc(O)c(C(=O)O)c1
CC(C)CCOCCC(C)C
CCOC(=O)c1nc(C(Cl)(Cl)Cl)n(-c2ccc(Cl)cc2Cl)n1
O=C(F)C(F)(F)C(F)(F)C(F)(F)C(F)F
CCCCCCCCCC=CCC1CC(=O)OC1=O (centres undefined)
O=C(O)C(=O)O
CCOC=C(C(=O)OCC)C(=O)OCC
Brc1cc(Br)c(Oc2c(Br)cc(Br)c(Br)c2Br)cc1Br
O=c1cc(-c2ccccc2)oc2ccc3ccccc3c12
O=C(O)c1cccc(C(=O)O)n1
CCCCCCCCC1CCC(=O)O1 (centres undefined)
CC(C)C=O
FC(F)(F)C(F)(F)C(F)(F)Br
CC(C)c1c(C(=O)Nc2ccccc2)c(-c2ccccc2)c(-c2ccc(F)cc2)n1CC[C@@H](O)C[C@@H](O)CC(=O)O
CC1CCC(CO)CC1 (centres undefined)
O=C1c2ccccc2C(=O)c2c(O)c(O)cc(O)c21
CCCCCCCCCCCC(=O)O
CCc1cccc(CC)c1NC(=O)C(=O)O
COc1ccc(C#N)cc1
CCCCCCCCCCCCOC(=O)c1cc(O)c(O)c(O)c1
O=C(c1cc(O)c(O)c(O)c1)c1ccc(O)c(O)c1O
Oc1cccc2c(O)cccc12
C=CC(C)(CCC=C(C)C)OC(C)=O (centres undefined)

AC50, active:
CCCCCCCCCCCC(=O)NCCCN(C)C 20.3 µM

biological target: CCAAT/enhancer-binding protein beta (Homo sapiens) (UniProt P17676); test: ATG_C_EBP_CIS: Attagene CIS-FACTORIAL HepG2 Assay for human CCAAT/Enhancer Binding Protein (C/EBP) beta (AID 2282927); conditions: HepG2 Attagene cis-factorial transcription factor reporter; actives raise or lower the signal
Summary of the method: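 Endogenous transcription factor activity in human liver HepG2 cells is inferred from induction of a CEBPB-linked reporter mRNA. Exposure lasts 24 h; activity is fitted in both directions relative to DMSO.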

Sequence of CCAAT/enhancer-binding protein beta (Homo sapiens) (P17676 whole entry, looked up): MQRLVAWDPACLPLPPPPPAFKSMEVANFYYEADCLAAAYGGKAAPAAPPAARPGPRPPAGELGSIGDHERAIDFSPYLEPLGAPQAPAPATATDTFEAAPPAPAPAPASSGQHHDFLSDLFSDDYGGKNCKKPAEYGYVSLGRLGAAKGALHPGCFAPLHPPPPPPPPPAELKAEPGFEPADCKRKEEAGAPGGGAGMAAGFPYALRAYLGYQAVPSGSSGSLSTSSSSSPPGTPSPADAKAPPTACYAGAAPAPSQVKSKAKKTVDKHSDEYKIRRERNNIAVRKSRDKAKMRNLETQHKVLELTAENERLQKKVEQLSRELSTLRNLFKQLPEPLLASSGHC

outcome, inactive:
C=CC(=O)OCCC(F)(F)C(F)(F)C(F)(F)C(F)(F)C(F)(F)C(F)(F)F
OCC1CCC(CO)CC1 (centres undefined)
c1cnc2c(c1)ccc1cccnc12
Cc1ccc(S(=O)(=O)O)cc1
CC1=NN(c2ccccc2)C(=O)C1
FC(F)(F)N1C(F)(F)C(F)(F)OC(F)(F)C1(F)F
OCC(F)(F)C(F)(F)C(F)(F)C(F)(F)C(F)(F)C(F)(F)C(F)(F)C(F)(F)C(F)(F)C(F)(F)C(F)(F)F
O=C(Nc1ccc(Cl)c(Cl)c1)c1cc(Cl)cc(Cl)c1O
Cc1ccc(N=Nc2c(O)ccc3ccccc23)c(C)c1
C=CC(=O)OCCC(F)(F)C(F)(F)C(F)(F)C(F)(F)C(F)(F)C(F)(F)C(F)(F)C(F)(F)F
Cc1ccc2ccc3ccc(C)cc3c2c1
O=C(NCc1ncc(C(F)(F)F)cc1Cl)c1c(Cl)cccc1Cl
Cc1ccccc1C(OCCN(C)C)c1ccccc1 (centres undefined)
Nc1ccc(O)c(C(=O)O)c1
CC(C)CCOCCC(C)C
CCOC(=O)c1nc(C(Cl)(Cl)Cl)n(-c2ccc(Cl)cc2Cl)n1
O=C(F)C(F)(F)C(F)(F)C(F)(F)C(F)F
CCCCCCCCCC=CCC1CC(=O)OC1=O (centres undefined)
O=C(O)C(=O)O
CCOC=C(C(=O)OCC)C(=O)OCC
Brc1cc(Br)c(Oc2c(Br)cc(Br)c(Br)c2Br)cc1Br
O=c1cc(-c2ccccc2)oc2ccc3ccccc3c12
O=C(O)c1cccc(C(=O)O)n1
CCCCCCCCC1CCC(=O)O1 (centres undefined)
CC(C)C=O
FC(F)(F)C(F)(F)C(F)(F)Br
CC(C)c1c(C(=O)Nc2ccccc2)c(-c2ccccc2)c(-c2ccc(F)cc2)n1CC[C@@H](O)C[C@@H](O)CC(=O)O
CC1CCC(CO)CC1 (centres undefined)
O=C1c2ccccc2C(=O)c2c(O)c(O)cc(O)c21
CCCCCCCCCCCC(=O)O
CCc1cccc(CC)c1NC(=O)C(=O)O
COc1ccc(C#N)cc1
CCCCCCCCCCCCOC(=O)c1cc(O)c(O)c(O)c1
CCCCCCCCCCCC(=O)NCCCN(C)C
O=C(c1cc(O)c(O)c(O)c1)c1ccc(O)c(O)c1O
Oc1cccc2c(O)cccc12
C=CC(C)(CCC=C(C)C)OC(C)=O (centres undefined)
